The list is not random: actives were taken first. Their share in the collection is about 6.1%.
D1 antagonist: blocks dopamine activation of the human D1 receptor; P21728; HEK293 TREx D1 cells, calcium flux, dopamine EC80; active compounds read low; activity change, negative = inhibition, % at 10 µM; 3.2% of 360,000 active; AID 504652; in the data active = activity change below about -30%; note: % is set by controls: 0 for no effect and ±100 for the full control effect
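Inducible Hek293 Trex D1 cells (tetracycline, overnight, 30 C). Calcium dye 30–90 min RT. Antagonist mode: EC80 dopamine added after 180 s compound read.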
D3 antag: D3 dopamine receptor (human) antagonism; P35462; D3R cells, DiscoveRx beta-arrestin luminescence, antagonist mode; active compounds read low; 2.5% of 360,000 active; max response, negative = inhibition, %; in the data active = max response below about -50%; inconclusive = no clear call, values can overlap the other calls; note: % is set by controls: 0 for no effect and ±100 for the full control effect
Target sequence (P35462 whole entry, looked up): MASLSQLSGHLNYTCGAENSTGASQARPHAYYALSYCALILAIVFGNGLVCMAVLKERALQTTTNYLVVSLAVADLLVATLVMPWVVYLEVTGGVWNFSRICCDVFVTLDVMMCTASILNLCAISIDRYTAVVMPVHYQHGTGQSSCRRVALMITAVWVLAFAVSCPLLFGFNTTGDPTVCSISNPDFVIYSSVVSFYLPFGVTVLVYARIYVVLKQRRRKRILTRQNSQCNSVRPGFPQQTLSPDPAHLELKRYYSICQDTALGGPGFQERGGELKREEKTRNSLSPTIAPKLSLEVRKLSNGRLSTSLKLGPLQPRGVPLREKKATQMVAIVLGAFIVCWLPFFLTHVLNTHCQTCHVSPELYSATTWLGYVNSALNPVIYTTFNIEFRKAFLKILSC
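Cells plated overnight at 1500 cells/well, then exposed to library compounds with dopamine controls for 90 minutes at 37 degrees C. DiscoveRx reagent added for 30–60 minutes at room temperature; luminescence read, quantitative HTS format.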
D1 PAM: potentiators of human D1 dopamine receptor; P21728; potentiation, % at 10 µM; 0.036% of 360,000 active; HEK293 TREx D1 cells, calcium flux, dopamine EC20 potentiation; in the data active = potentiation above about 30%; note: 0% is about no effect
D1 ag: human D1 receptor agonism | P21728 | HEK293 T-REx D1 cells, calcium flux, agonist mode | activation, % at 2 µM | 1% of 360,000 active; in the data active = activation above about 30%; note: 0% is about no effect
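Agonism was scored from calcium flux recorded over 180 s (1 read/s) after pintool compound addition, following a 10-cycle baseline. Cells were inducible force-coupled HEK293 TREx D1, plated overnight at 30 C and loaded with no-wash calcium dye.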
DRD3 agonist: D3 dopamine receptor (human) agonism; max activation, %; D3R DiscoveRx beta-arrestin cells, luminescence, 90 min; P35462; 0.58% of 410,000 active; in the data active = max activation above about 30%; note: 0% is about no effect
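Cells at 1500/well, incubated overnight, then treated with pinned compounds (dopamine as control) for 90 min at 37 degrees C. DiscoveRx reagent added for 30 - 60 minutes at room temperature; luminescence read.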
* = called active by the depositor; ? = inconclusive; · = not tested or not shown.

SMILES | D1 antagonist | D3 antag | D1 PAM | D1 ag | DRD3 agonist
COc1ccc(CN2CCCC(C(=O)Nc3cccc(-n4cccn4)c3)C2)cc1 (centres undefined) | -52.7* | -27.0 | -4.3 | 13.0 | -13.0
COc1ccc(-n2c(CCC(=O)O)ccc2-c2ccccc2)c(OC)c1 | -16.0 | · | -4.7 | 0.9 | -5.8
O=C(Nc1nc2c(s1)CCCC2)c1cc(-c2ccccc2)nc2ccccc12 | 9.5 | -81.0* | 5.0 | 31.9* | -8.0
Cc1ccc(C(=O)N/C(=C\c2cn(S(=O)(=O)N(C)C)c3ccccc23)C(=O)NCCCN2CCOCC2)cc1 | -0.4 | -1.1 | -6.0 | 0.1 | 6.9
COc1ccc(F)c(CN2CCN(CCc3ccccc3)C(CCO)C2)c1 (centres undefined) | -8.1 | ? | -5.8 | 0.8 | -9.2
O=c1oc2ccccc2c(NC2CCCCC2)c1NS(=O)(=O)c1ccc(F)cc1 | 3.3 | 16.8 | 0.1 | 4.0 | -2.2
Cn1c(=O)[nH]c(=O)c2c1nc1n2CCN1Cc1ccccc1 | -60.9* | -3.2 | -7.3 | 2.8 | 14.2
O=C(CCN1CCN(c2ccc(F)cc2)CC1)Nc1ccccc1F | 7.1 | -4.9 | 4.5 | 3.3 | -3.7
Cc1ccc(NC(=O)CCN2C(=O)C3CCCCC3C2=O)cc1[N+](=O)[O-] (centres undefined) | -3.3 | -4.1 | -2.8 | -1.1 | -13.2
O=C1C=CC(=O)N1c1cccc(-c2ccccc2)c1 | -42.6* | ? | -10.2 | 5.1 | -25.6
CCNC(=O)[C@@H]1CCCN1C(=O)[C@H](CCCN=C(N)N)NC(=O)[C@H](CC(C)C)NC(=O)[C@@H](Cc1c[nH]c2ccccc12)NC(=O)[C@H](Cc1ccc(O)cc1)NC(=O)[C@H](CO)NC(=O)[C@H](Cc1c[nH]c2ccccc12)NC(=O)[C@H](Cc1cnc[nH]1)NC(=O)[C@@H]1CCC(=O)N1 | · | · | · | · | -16.3
Cc1ccc(CC(=O)N2CCN(c3ccc([N+](=O)[O-])cc3)CC2)cc1 | -41.8* | 14.5 | -7.8 | 10.4 | 16.5
COC(=O)c1c(-c2ccc(Cl)cc2)noc1N1CCN(c2ccc(OC)cc2)CC1 | 2.7 | · | -2.6 | -1.3 | 69.1*
CN1CCN(c2ncnc3c2ncn3[C@H]2CN(Cc3ccccc3)C[C@@H](CO)O2)CC1 | · | 3.0 | · | · | 6.7
COCC(C)NC(=O)CSc1nc2cc(S(=O)(=O)N3CCCCC3)ccc2o1 (centres undefined) | -47.1* | 0.8 | -8.6 | 4.0 | -1.0
O=C(CCNS(=O)(=O)c1ccc2c(c1)CCN2C(=O)C1CC1)N1CCN(c2cccc(C(F)(F)F)c2)CC1 | -11.5 | · | -4.8 | 6.4 | -7.7
Cn1cccc1C(=O)OCC(=O)NC(=O)c1ccc(Cl)cc1 | · | -15.4 | · | · | -0.7
CCC/C=C/c1ccc(CN2C(C)C(=O)N(Cc3cn(CCC4OCCO4)nn3)CCS2(=O)=O)cc1 (centres undefined) | · | 6.6 | · | · | 0.3
CCCOc1cccc(C(=O)N(Cc2ccccc2)C2CCS(=O)(=O)C2)c1 (centres undefined) | -12.8 | 0.7 | 0.6 | -3.0 | 15.8
CC(=O)c1ccc(OC2(C)CCN(Cc3cc4ccccc4[nH]3)C2)cc1 (centres undefined) | · | -55.0* | · | · | -20.4
CCOC(=O)C1=C(C)Nc2ncnn2C1c1cccs1 (centres undefined) | -8.7 | -0.8 | -13.2 | -0.4 | -2.7
CCCC(=O)Nc1cc(C(=O)NCc2ccccc2)ccc1S(=O)(=O)c1ccc(Cl)cc1 | -1.5 | · | 6.2 | 4.6 | -7.1
NS(=O)(=O)c1ccc(CCNc2ncnc3c2cnn3-c2cccc(Cl)c2)cc1 | -63.7* | · | -4.0 | -0.1 | -9.5
COC(=O)c1cccc(NC(=O)c2cccc(-n3cnnn3)c2)c1 | · | -1.6 | · | · | -4.9
Cc1ccc(S(=O)(=O)N2CCC(=O)N(CCOC(=O)Nc3ccccc3C)CC2)cc1 | -31.0* | 38.5 | -5.9 | -4.1 | -0.5
SMILES | D1 antagonist | D3 antag | D1 PAM | D1 ag | DRD3 agonist
CN(C)CCNc1oc(COc2ccc(-c3ccccc3)cc2)nc1C#N | -8.1 | -19.9 | -3.2 | 39.8* | -19.8
O=C(NCCc1ccccc1)/C(=C\c1cccc([N+](=O)[O-])c1)NC(=O)c1ccco1 | -34.1* | 3.8 | -3.9 | 3.5 | 9.6
CCc1ccc(NC(=O)CN2CCc3ccccc3C2)cc1 | -3.5 | -65.4* | -3.1 | -1.3 | -1.5
O=[N+]([O-])c1ccccc1C=NNC(=S)NN=Cc1ccccc1[N+](=O)[O-] | · | -58.2* | · | · | -23.1
CCCCc1ccc(NC(=O)Cn2cnc3c(oc4ccccc43)c2=O)cc1 | -17.7 | · | -2.9 | 4.3 | 4.5
COC(=O)c1ccc(CN2CCCC(C(=O)Nc3cccc(-n4cccn4)c3)C2)cc1 (centres undefined) | 11.3 | -14.1 | -2.9 | 7.7 | -18.2
CN(CC(=O)Nc1ccc(N2CCOCC2)cc1)C(=O)c1cn(-c2ccccc2)nc1-c1ccccc1 | 6.5 | -6.6 | -6.9 | 0.2 | 0.1
O=C(NCc1ccco1)c1ccc(Cl)c(S(=O)(=O)N2CCCC2)c1 | 5.4 | -12.8 | -5.8 | 1.8 | -6.3
Cc1ccccc1NCc1ccc([N+](=O)[O-])s1 | -31.9* | -24.9 | -8.7 | -2.7 | -1.4
Cc1cc(C)cc(NC(=O)C2CCN(S(=O)(=O)c3c(C)n[nH]c3C)CC2)c1 | -76.6* | 20.1 | -18.3 | -0.1 | 9.7
Cc1ccc(S(=O)(=O)Nc2cccc3cccnc23)cc1 | -24.0 | -80.6* | -6.8 | 0.3 | -11.7
CCN(C(=O)COC(=O)c1ccc[nH]c1=O)c1cccc2ccccc12 | · | ? | · | · | 0.9
Cc1ccccc1C(=O)N1CCN(c2ccc(NC(=O)c3ccc([N+](=O)[O-])o3)cc2)CC1 | 2.7 | -71.6* | -4.0 | 6.7 | -9.4
